Most compounds without a hit are left out; they make up all but 21% or so of the library.
SARS PLP yeast = inhibitors of SARS-CoV papain-like protease in yeast. S. cerevisiae expressing SARS-CoV PLpro, growth rescue. Potency, µM (highest dose often 32.9 µM), most hits filed as activators. 330,000 compounds, 0.19% hits. AID 485353; calls by dose curve; further: nearly all actives have a fitted effect of over 55% in size
Pf growth 96h = P. falciparum growth inhibition at 96 hour, primary screen for plastid delayed-death inhibitors; 320,000 compounds, 6.9% hits; P. falciparum luciferase reporter growth, 96 h; Potency, µM (top dose mostly 28.7 µM), actives largely listed as inhibitors
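96 h incubation, 37 C, 5% CO2, of luciferase-reporter P. falciparum-infected RBCs (2% hematocrit, 0.05% parasitemia final) with test compounds; endpoint luminescence.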
Pf growth 48h = P. falciparum growth inhibition at 48 hours (one generation); P. falciparum luciferase growth in erythrocytes, 48 h; Potency, µM (series often up to 28.7 µM), hits mostly inhibitors; 310,000 compounds, 5.9% hits
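Growth was read as firefly luciferase luminescence after a 48 h, 37 C, 5% CO2 exposure of compounds to reporter-bearing P. falciparum cultures (0.1% parasitemia, 2% hematocrit final) in Albumax-supplemented RPMI 1640.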
Shiga inhibitor = inhibitors of Shiga toxin in Vero cells | 290,000 compounds, 9.2% hits | inhibition, % at 38.7 µM | Vero cells, Shiga toxin protein synthesis inhibition reporter; in the data active means inhibition mostly above about 28%, no sharp cut-off; inactive means mostly below about 43%
NS1 function inh = influenza NS1 inhibition | Potency, µM (top dose mostly 46.1 µM) | 270,000 compounds, 0.4% hits | AID 2326; calls by dose curve; further: actives are rising curves; nearly all actives have a fitted effect of over 50% in size
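Growth recovery, yeast-based: influenza A NS1 expressed in S. cerevisiae causes slow growth, and suppressors are detected by OD600. The parent strain without NS1 is used as positive control.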
CHX counter = counter-screen hit for Shiga toxin inhibitors, cycloheximide; cell reporter, cycloheximide protein synthesis inhibition counterscreen; max response, %; 300,000 compounds, 12% hits; AID 2314; in the data active means max response mostly above about 13%, no sharp cut-off; inactive means mostly below about 14%; further: read at 38.3 µM for the half of the compounds with a filed dose
Each line names hits and unclear results; the compound was inactive in the other large screens. Unless noted, the call rests on the fitted dose curve; in most records, active means well fitted inhibition curve with a large enough effect; inconclusive means small, poorly fitted or top-dose-only effect, or another doubt; inactive means no such curve, though single readings can be large or run the other way.

CCCCOC(=O)Nc1cccc(C(C)=O)c1	Shiga inhibitor 71.9, CHX counter 22.8
Cc1cc(C(=O)Cn2nnc3ccccc3c2=O)c(C)n1-c1ccccc1F	CHX counter 45.9 (no result: Pf growth 96h)
Cc1cccc2c1cnn2C(=O)CCC(=O)NCc1ccc(F)cc1	SARS PLP yeast inconclusive, Pf growth 96h 15µM
O=C(NCc1ccc2c(c1)OCO2)C(=O)NCC1OCCCN1S(=O)(=O)c1ccc(F)cc1 (stereo unspecified)	Pf growth 96h inconclusive
COc1ccccc1NC(=O)CC1S/C(=N/N=C(\C)C2CCCCC2)NC1=O (stereo unspecified)	Pf growth 48h inconclusive
CCCCc1ccc(C2C3=C(CC(C)(C)CC3=O)NC3=C2C(=O)c2ccccc23)cc1 (stereo unspecified)	Pf growth 96h inconclusive, Pf growth 48h 13.1µM, NS1 function inh inconclusive
COC(=O)[C@@H](CC(C)C)NS(=O)(=O)N(Cc1ccccc1)[C@@H](CC(C)C)C(=O)OC	Pf growth 96h inconclusive, Pf growth 48h 13µM (no result: Shiga inhibitor, NS1 function inh, CHX counter)
Cc1cccc(NC(=O)CCS(=O)(=O)c2ccc(Cl)cc2)c1	none
Cc1ccc(C(=O)Nc2ncc(Cc3ccccc3)s2)o1	Shiga inhibitor 80, CHX counter 42
N#Cc1ccc(-c2csc(NC(=O)C3CC3)n2)cc1	none (no result: Pf growth 48h)
CCOC(=O)C(C)Sc1nc2c(cnn2-c2ccc(F)cc2)c(=O)[nH]1 (stereo unspecified)	none
CCOC(=O)c1c(-c2ccsc2)csc1N	Pf growth 48h 2.9µM
Cc1ccccc1Nc1cc(C)c2c(O)cccc2n1	Pf growth 48h inconclusive, CHX counter 23.0
COc1ccc(CNC(=O)c2ccc(CS(=O)(=O)Cc3ccccc3F)o2)cc1	Pf growth 96h inconclusive (no result: NS1 function inh)
Fc1ccccc1CSCc1nc2ccccc2[nH]1	Pf growth 96h inconclusive, Shiga inhibitor 100.5, CHX counter 25.2
O=C(/C=C/c1ccccc1[N+](=O)[O-])Nc1ccccc1	Shiga inhibitor 101, CHX counter 36
O=C(COC(=O)c1ccncc1)c1ccc(Cl)c(Cl)c1	none
COc1ccc(/C=C(/C#N)c2cccnc2)cc1OC	Pf growth 48h inconclusive
CCCCCCN(C(=O)CCCCCN1C(=O)NC(c2ccc([N+](=O)[O-])cc2)C(C(=O)OCc2ccccc2)=C1C)C(C(=O)NCCCC)c1ccc(OCC(=O)OC)c(C(=O)OC)c1 (stereo unspecified)	Pf growth 96h 3.3µM, Pf growth 48h 1.9µM
CN(C)c1ccc(/C=N/NC(=O)c2ccco2)cc1	CHX counter 40.6
Fc1ccc(N2CCN(c3cnc4ccccc4n3)CC2)cc1	Shiga inhibitor 91, CHX counter 49 (no result: Pf growth 48h)
O=C(O)c1ccccc1CSc1nc2ccccc2o1	Shiga inhibitor 67.3, CHX counter 35.0
O=C1C2CC=C(Cl)CC2C(=O)N1CCCCCCN1C(=O)C2CC=C(Cl)CC2C1=O (stereo unspecified)	Pf growth 96h 12µM (no result: Pf growth 48h)
COc1cccc(CC2(CO)CCCN(Cc3sc(N4CCCC4)nc3Cl)C2)c1 (stereo unspecified)	Pf growth 96h 15µM, Pf growth 48h inconclusive
CCc1ccc(NC(=O)c2cc(S(=O)(=O)N3CCc4ccccc43)cn2C)cc1	Pf growth 48h inconclusive
Cc1oc(-c2cccc(C(F)(F)F)c2)nc1CN1CCOCC1	Pf growth 96h inconclusive, Pf growth 48h inconclusive, Shiga inhibitor 54, CHX counter 26
COc1cccc(N2CCN(C(=O)c3oc4ccccc4c3NC(=O)CCc3cc(OC)no3)CC2)c1	Pf growth 96h inconclusive, Pf growth 48h inconclusive (no result: SARS PLP yeast)
O=C1/C(=C/c2cccs2)CCC/C1=C\c1cccs1	Shiga inhibitor 107.8, CHX counter 39.4
COc1cc(C(=O)NNC(=O)CN2C(=O)NC(C)(c3ccc(C)cc3)C2=O)cc(OC)c1OC (stereo unspecified)	Pf growth 48h inconclusive (no result: Shiga inhibitor, NS1 function inh, CHX counter)
C/C(=N/OC(=O)c1ccc(Cl)cc1Cl)c1oc(C)nc1C	none
CN(C)c1ccc(/C=N/NC(=O)C2CC2c2ccccc2)cc1 (stereo unspecified)	none
COc1ccc(CNC(=O)CN2CCN(S(=O)(=O)c3cc(Br)ccc3Br)CC2)cc1OC	Pf growth 96h inconclusive, Pf growth 48h 10µM (no result: Shiga inhibitor, NS1 function inh, CHX counter)
O=C(Nc1cc(C(F)(F)F)ccc1Cl)C(Sc1n[nH]c(=O)[nH]c1=O)c1ccccc1 (stereo unspecified)	NS1 function inh inconclusive
CCCCn1c(SCC(=O)NC2CCS(=O)(=O)C2)nc2cc(S(N)(=O)=O)ccc21 (stereo unspecified)	Pf growth 96h inconclusive, Pf growth 48h inconclusive (no result: NS1 function inh)
COc1ccc(-c2cc(C#N)nc(N3CCNCC3)n2)cc1	Pf growth 96h 2.6µM (no result: Pf growth 48h)
CN(C)CCCn1c(=O)n(Cc2ccco2)c(=O)c2c3c(sc21)CCCCC3	Pf growth 96h 12µM, Pf growth 48h inconclusive
CC(=O)Nc1ccc(Nc2nc(C)nc3c2oc2ccccc23)cc1	Pf growth 48h inconclusive
Cc1ccc(S(=O)(=O)c2cnc(-c3ccccc3)nc2Oc2ccccc2)cc1	none
Oc1[nH]c2ccccc2c1N=NC(=S)NCCc1ccccc1	none
CC(=O)Nc1ccc(-c2nc3c(C)cccc3[nH]2)cc1	Shiga inhibitor 110, CHX counter 45
O=C(Nc1ccccc1)c1cc(S(=O)(=O)N2CCCCC2)ccc1N1CCOCC1	Pf growth 96h inconclusive, Pf growth 48h inconclusive (no result: Shiga inhibitor, NS1 function inh, CHX counter)
N#CCCN1CCN(C(=S)c2ccc(-c3ccc(Cl)cc3)o2)CC1	Pf growth 96h inconclusive, Shiga inhibitor 90.6, CHX counter 27.9
COc1ccccc1Nc1nc2ccccc2n2cnnc12	none
COCCNC(=O)c1ccc(S(=O)(=O)N2CCCc3ccccc32)cc1	Shiga inhibitor 74.2, CHX counter 29.3
CC(C)n1cc(C(=O)N2CCCC(N3CCN(c4cccc(Cl)c4)CC3)C2)cn1 (stereo unspecified)	Pf growth 96h inconclusive
COc1ccc(OCC(=O)Nc2ccc(OC)c(S(=O)(=O)N3CCCCC3)c2)cc1	none (no result: Shiga inhibitor, NS1 function inh, CHX counter)
Cc1cc(NC(=O)c2ccc(C)s2)n(-c2nc3ccccc3[nH]2)n1	Pf growth 96h inconclusive, Shiga inhibitor 33
O=CN1CC(=O)N(c2ccccc2)c2c([nH]c3ccccc23)C1	none
CCOc1ccc(-c2noc(-c3ccncc3)n2)cc1OCC	none
Cc1c(NC(=O)C(C)OC(=O)c2ccc([N+](=O)[O-])s2)c(=O)n(-c2ccccc2)n1C (stereo unspecified)	Pf growth 96h 13.1µM, Pf growth 48h inconclusive (no result: NS1 function inh)
CCCc1cc(O)c2c(C)cc(=O)oc2c1	Pf growth 96h 12µM, Pf growth 48h inconclusive
COc1ccc(/C=N/NC(=O)c2cccc(C(=O)N/N=C/c3ccc(OC)c(OC)c3)n2)cc1OC	none
CCN(CC)C(=O)Nc1cnc2ccccc2c1	Pf growth 96h 2.33µM, CHX counter 17.8
C[C@H](NC(=O)[C@H](Cc1ccccc1)NC(=O)c1cc2cc(Cl)ccc2n1C)C(=O)O	none
O=C(/C=C/c1ccc(F)cc1)NCCC1=CCCCC1	Shiga inhibitor 117, CHX counter 33

Assay outcomes (PubChem)
